Laboratory results as given in PubChem BioAssay (Tox21).
Records with an inconclusive call do not appear. A call without a number means that no potency is given here. Values without a mark were called inactive. Calls of active or inactive are those of the source. The call rests on the fitted dose curve; in most records, active means well fitted cell-killing curve with a large enough effect in the repeat runs; inconclusive means weak or mixed curves, or effect the other way; inactive means no such curve, though single readings can be large or run the other way.

experiment: qHTS assay to identify small molecule agonists of the estrogen receptor alpha (ER-alpha) signaling pathway in the presence of an antagonist - cell viability counter screen (AID 1259386); settings: VM7Luc4E2 viability, CellTiter-Fluor fluorescence, 22 h; series mostly up to 92.4 µM;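 further: cells exposed to compounds for 22 h at 37 °C before the viability read; nearly all actives have a fitted effect of over 30% in size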
Source text: National Center for Advancing Translational Sciences [NCATS]
NIH Chemical Genomics Center [NCGC]
U.S. Environmental Protection Agency [EPA]
National Institutes of Environmental Health Sciences [NIEHS]
National Toxicology Program [NTP]
U.S. Food and Drug Administration [FDA]
Estrogen receptor (ER), a member of nuclear hormone receptor plays an important role in development, metabolic homeostasis and reproduction. Two subtypes of ER, ER-alpha and ER-beta, have similar expression patterns with some uniqueness in both types. Endocrine disrupting chemicals (EDCs) and their interactions with steroid hormone receptors like ER causes disruption of normal endocrine function. Therefore, it is important to understand the effect of environmental chemicals in ER signaling pathway. For identifying ER agonists, VM7Luc4E2 cell line has been used in the current assay.
VM7Luc4E2 cell line (provided by Denison MS, University of California) endogenously expresses full-length ER-alpha and is stably transfected with a plasmid containing four estrogen responsive elements (ERE) upstream of a luciferase reporter gene. This current screening for measuring luciferase reporter gene activity using VM7Luc4E2 cells against Tox21 10K library collection is a confirmation study on agonist mode screening in presence of ER-antagonist (ICI-182,780) at 10.0nM final concentration. The cytotoxicity of the compounds was tested in parallel by measuring the cell viability using CellTiter-Fluor assay system (Promega, Madison, WI) in the same wells.
Tox21 Assay Protocol Summary:
VM7Luc4E2 cells were cultured in phenol red free assay medium containing 10% charcoal stripped FBS for 5 days prior to the assay. The cells were dispensed at 4,000 cells in 4uL of assay medium per well into white wall/solid-bottom 1536-well plates (Corning Life Sciences, Corning, NY) using a Multidrop Combi (Thermo Fisher Scientific Inc., Waltham, MA) dispenser. After the assay plates were incubated at 37C and 5% CO2 for 24hr, 1uL of 10.0nM (final concentration) ICI-182,780 or assay buffer was added using two separate tips of Flying Reagent Dispenser (FRD, Aurora Discovery, San Diego, CA). Then 23nL of compounds dissolved in DMSO at 15 concentrations and positive controls or DMSO only was transferred to the assay plates by a Pintool station (Wako, San Diego, CA). The assay plates were incubated at 37C and 5% CO2 for 22hr. After 21hr incubation at 37C, 1uL/well CellTiter-Fluor reagent (Promega Corporation, Madison, WI) was added to each well using FRD and after 1hr incubation at 37C and 5% CO2, the fluorescence signal was measured on ViewLux plate reader (PerkinElmer, Shelton, CT).

SMILES | Potency | activity change, negative = cytotoxicity
CCOP(=S)(OCC)Oc1nc(Cl)c(Cl)cc1Cl | inactive | 
c1cc2ccc3cccc4ccc(c1)c2c34 | inactive | 
O=C(CBr)c1ccccc1 | inactive | 
COCCOCCO | inactive | 
Cn1cc[n+](C)c1 (tested in a mixture with another compound) | inactive | 
COC(=O)C(Br)CBr (stereo not given) | inactive | 
CCCCCCCCCC(=O)O[C@H]1CC[C@H]2[C@@H]3CCC4=CC(=O)CC[C@@H]4[C@H]3CC[C@]12C | inactive | 
O=C(C(Cl)(Cl)Cl)C(Cl)(Cl)Cl | inactive | 
COP(=S)(Oc1cc(Cl)c(Br)cc1Cl)c1ccccc1 (stereo not given) | inactive | 
CCCCC(CC)COP(=O)(Oc1ccccc1)Oc1ccccc1 (stereo not given) | inactive | 
CC1(C)[C@H](C=C(Cl)Cl)[C@@H]1C(=O)O[C@@H](C#N)c1cccc(Oc2ccccc2)c1 | inactive | 
CC(C)N(CCC(C(N)=O)(c1ccccc1)c1ccccn1)C(C)C (stereo not given) | inactive | 
C=CC(=O)NCNC(=O)C=C | inactive | 
CCOc1nc(F)cc2nc(S(=O)(=O)Nc3c(Cl)cccc3Cl)nn12 | inactive | 
NCC(CC(=O)O)c1ccc(Cl)cc1 (stereo not given) |  | 7.95% [at 0.349 µM]
CC[C@H]1C[C@H]2[C@@H]3CCC4=CC(=O)CC[C@@H]4[C@H]3CC[C@]2(C)[C@H]1O | inactive | 
C=CCOC(C)=O | inactive | 
C/C=C/C=O | inactive | 
Clc1cccc(SC2CCNCC2)n1 | inactive | 
O=C(NCc1cccnc1)Nc1ccc([N+](=O)[O-])cc1 | inactive | 

SMILES | Potency | activity change, negative = cytotoxicity
Cn1sc(Cl)cc1=O | inactive | 
ClCC(Br)CBr (stereo not given) | inactive | 
CCC(C)(NC(=O)c1cc(Cl)c(C)c(Cl)c1)C(=O)CCl (stereo not given) | inactive | 
N#C/C(N)=C(/N)C#N | inactive | 
CCOP(=O)(OCC)SCCSCC | inactive | 
NS(=O)(=O)C(F)(F)C(F)(F)C(F)(F)C(F)(F)C(F)(F)C(F)(F)C(F)(F)C(F)(F)F | inactive | 
Brc1ccc(Oc2ccccc2)cc1 | inactive | 
CCCC(=O)Cl | inactive | 
Cc1ccc(N)cc1C | inactive | 
O=C(CBr)Nc1ccc(Cl)cc1C(=O)c1ccccc1F | inactive | 
CCC(Cl)CCl (stereo not given) | inactive | 
BrCCCCBr | inactive | 
O=C(CCl)c1ccc(Cl)cc1Cl | inactive | 
O=C(NC(=O)c1c(F)cccc1F)Nc1cc(Cl)c(Oc2ncc(C(F)(F)F)cc2Cl)c(Cl)c1 | inactive | 
II | inactive | 
ClCCCCBr | inactive | 
CCOc1ccc(C(C)(C)COCc2cccc(Oc3ccccc3)c2)cc1 | inactive | 
CCOP(=S)(OCC)SCSCC | inactive | 
COc1nn(CSP(=S)(OC)OC)c(=O)s1 | inactive | 
C=CC(=O)OCCCCO | inactive | 
